The values below come from the supplement of paper PMC6555819.

This experiment concerns VDR:RXRa (NR concentration 270 nM, RXRa partner concentration 90 nM). The experiment can be described thus: PBM binding z-score (relative to random genomic background probes); higher = stronger binding; sequences stand for … in GC…GCGATTGACAGCGTAGAATGAAGG
How it is done:
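Protein-binding microarray (Agilent 4x180K custom design, double-stranded 60-nt probes: 5' GC cap, 34-nt variable region, 24-nt constant primer region; full probe sequence given). Purified or IVT nuclear receptor:RXRα heterodimers (3:1 NR:RXRα, mostly 270:90 nM) or homodimers were incubated for 1 h in PBS with 2% milk and no ligand, then detected with Alexa488 antibodies. Fluorescence from o1-orientation probes (~5 replicates averaged) was converted to z-scores against 500 random hg19 background probes. Variable regions are seed direct-repeat (DR0–DR5) sites, all their single-nucleotide variants and half-site ablations.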
Sequence GCAGACAGGTGAAACGCAGGTAACTCCGGGTGGC displayed a PBM binding z-score of -0.595.

CTCGAAAGGTCGGTTGACGTGAGTATACGGATAA: the PBM binding z-score came out at 1.02.

The sequence TCTGCCAGGTCAACGATGGTCAGCTAATCTGCTA gave a PBM binding z-score of 2.49.

With AATACAGGGTCACTAGTCCAGAGTAGGTACGAAT, the PBM binding z-score was 4.05.

With AGTCAAAGTTCATCTAGGTAACGTCAGATATGCT, the PBM binding z-score stood at 5.17.

The sequence TCATATAGGTAAAGGAGAAAGTCGAACGATATGA had a PBM binding z-score of 0.392.

In turn, GCAGACAGGAGAAACGCAGGTAACTCAGGGTGGC came in with a PBM binding z-score of -0.548.

Take GCATATAGGTAATACAAGGTGAAAGACCGATTGT: the PBM binding z-score came out at 0.319.

CTCAAAAGGTCGGTTGAGGTGAGTATACGGATAA yielded a PBM binding z-score of 2.54.

CCTAGCAGGCCGATCTGGGTCACTCAAGGCTTGA displayed a PBM binding z-score of 0.114.

Regarding CCTTACGGGTCACTGACAGGTTATAGCTTTTGGA, the PBM binding z-score turned out to be 3.56.

Consider CCTCGGAGGACAACAGGAGGTCGGAGCTGCCAGA, for which the PBM binding z-score was -0.0445.

AGAATGAGGTTATTAAGATGAGGGAATTGCGGTC yielded a PBM binding z-score of 1.15.

In the case of CGAACGAGGGCATGAGTTCATAGCAAATGCCGAT, the PBM binding z-score came to 5.62.

GGAACGAGTGCAAGTTGATAGCAGAGTTTGATGG displayed a PBM binding z-score of 0.646.

For TCGAGTAGGTTAGTCGGGGCATTCCGCCAACATA, the PBM binding z-score worked out at 2.1.

As to CGACCAAGGTCAGAGAGGTCAGTGAATGCCGAGT, the PBM binding z-score stood at 7.47.

With GATACAGGGCCAGCTAGAGGCCAGAGTATGGAAA, the PBM binding z-score is -0.843.

GATACAGGGTCAAGGCCAGAGTGCGCGTATTGAT displayed a PBM binding z-score of 4.23.

The sequence CCTCGGAGGACAGGAGGTCAGAGCTGTCCGCTTT displayed a PBM binding z-score of 1.47.

As to ACTATTAGTGGACTTAGGGCAACCGATACGACGC, the PBM binding z-score was 0.119.

Sequence TCTAGTTGGTCAAAGGTCGCACACTCGAAATGCG displayed a PBM binding z-score of 3.18.

Turning to ACTGTTAGTTGAGACGAGGGCAACCGATAGGTTG, the PBM binding z-score was 0.595.

Regarding CCTTACGGGTCAAAGTTATAGCACGGGTGGTACG, the PBM binding z-score came out at 3.54.

TCTTGTAGATCAATAGAGGTTAAGACAGTGCGCT yielded a PBM binding z-score of 1.7.

Sequence CCGACTAGGGCAAGGTTACCATAACGCACAGCCA yielded a PBM binding z-score of 0.178.

The sequence CGTCCAAGGTCAAATGTCAGTGAAGAGATGACGG had a PBM binding z-score of 4.67.

The sequence CAAACTAGGTCAAGAGGTCAAAGTGCGCTTCCCG yielded a PBM binding z-score of 6.26.

As to CGTCCAAGGTCAGCAGATCAGTGAAAGCGACGTG, the PBM binding z-score came out at 2.37.

Regarding ACTCAGAGGACAAAGGTCAGAGCTACGCCAGTGA, the PBM binding z-score was 3.62.

CTTACAGGGTCAGCTAGGCCAGAGTAGGGACGGC yielded a PBM binding z-score of 3.88.

In the case of CGAGACAGGTGAGAAGGTAACTCAGCCTCGATTA, the PBM binding z-score is -0.375.

ACAGAGAGGTGAGTGAAGGTAACTCAGCTGGACG displayed a PBM binding z-score of 0.13.

For the sequence CAAACTATGTCAAAGGTCAAAGTCGAGCCAACCA, the PBM binding z-score stood at 5.41.

The sequence ATATGTAGGTTACATCCGGGTTATTCAGGCTATG gave a PBM binding z-score of 1.68.

Sequence TGAATGAGGTTAAAGATGAGGGAACGTGGCGTCG had a PBM binding z-score of 1.48.

Sequence CGTCCAAGGTCAAAGGTCTGTGAAGAGATGACGG showed a PBM binding z-score of 4.54.

The sequence CCTGCTAGGTCATGGTCAGCTGATCTACAGTATG showed a PBM binding z-score of 1.95.

Take TCTCGAAGGACACGAAGGTCAGAGCTTTCCAGAG: the PBM binding z-score amounted to 1.86.

TCTTGTAGATCAAGCAGGTTCAGAAAGCCTGAGT returned a PBM binding z-score of 1.93.
